LRH-1 inv ag – NR5A2 inverse agonism in reporter assay. 360,000 compounds, 0.13% hits. HEK293T StAR-luciferase reporter, LRH-1 transfected, 24 h. inhibition, % at 3.6 µM. O00482. AID 602396;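 active means inhibition above the mean inhibition of all tested compounds plus 3 SD, cut at about 73% in these data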
SRC2 inh – human SRC2 (NCOA2) inhibition; Q15596; HEK293 GAL4-SRC2 luciferase reporter, luminescence; inhibition, % at 9 µM; 370,000 compounds, 0.17% hits;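 active means inhibition above the mean inhibition of all tested compounds plus 3 SD, set per campaign, cut at about 52% in these data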
NCOA3 inh – inhibits human SRC3 coactivator; HEK293 GAL4-SRC3 luciferase reporter, luminescence; Q9Y6Q9; 360,000 compounds, 0.17% hits; inhibition, % at 3.6 µM; AID 588352;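 active means inhibition above a per-campaign cutoff, the mean of all compounds plus 3 SD, cut at about 60% in these data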;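 further: higher means less SRC3-driven luciferase light from the GAL4 reporter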
SRC1 inh – human NCOA1 inhibition | Q15788 | HEK293 GAL4-SRC1 luciferase reporter, luminescence | inhibition, % at 3.6 µM | 360,000 compounds, 0.12% hits | AID 588354;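 active means inhibition above the campaign mean plus 3 SD, with each screening campaign given its own cutoff, cut at about 60% in these data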
COUP-TFII inh – inhibitors of human COUP-TFII (NR2F2); 370,000 compounds, 0.7% hits; HEK293T NGFI-A luciferase reporter, luminescence; inhibition, % at 8.6 µM; AID 686940; P24468;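 active means inhibition above a per-plate cutoff, mean inhibition of test wells between control levels plus 3 SD, cut at about 38% in these data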;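 further: cells cotransfected with COUP-TFII expression vector driving the NGFI-A reporter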
Gli-Sufu block – blocks Gli-Sufu signaling in a luciferase reporter; Sufu-KO-LIGHT fibroblasts, Gli luciferase reporter luminescence; inhibition, % at 5 µM; 340,000 compounds, 0.74% hits; AID 588413;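 active means inhibition above about 55%, limit read from the data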
A number is an active result; 0 = inactive; - = not tested or not shown. An excerpt weighted towards active compounds, which were near 1.3% of everything screened.

SMILES	LRH-1 inv ag	SRC2 inh	NCOA3 inh	SRC1 inh	COUP-TFII inh	Gli-Sufu block
CCCC(=O)N1CCC(C(=O)NC2CCCc3ccccc32)CC1 (centres undefined)	-	0	-	-	0	-
Nc1nc(=S)c2ncn([C@@H]3O[C@H](CO)[C@@H](O)[C@H]3O)c2[nH]1	81	0	0	0	0	0
O=C(Nc1nc(-c2ccccc2)cs1)c1ccc(N2CCOCC2)c([N+](=O)[O-])c1	0	-	76	64	-	0
CCCCNC(=O)C1CCCN1C(=O)Nc1ccc2c(c1)OCO2 (centres undefined)	-	0	-	-	0	-
C/C(=N\NC(=O)c1cc(C)nc2ccccc12)c1ccccn1	0	0	0	0	0	89.9
CCCCCCCCN1CCS(=O)(=O)N(Cc2ccc(Cl)cc2)C(C(=O)OC)C1 (centres undefined)	-	0	-	-	0	-
COc1cccc(C(=O)N/N=C(/c2ccccc2)c2ccccn2)c1	0	0	0	0	0	81.2
C[C@H]1CN(C(=O)OC(C)(C)C)CCN1c1ccc(Br)c(C#N)c1	-	0	-	-	0	-
Cc1ccc(CSc2nnc(-c3cc(-c4ccc(F)cc4)n[nH]3)n2N)cc1	-	0	-	-	0	-
Cc1cc(C)c(C(=O)/C=C/c2cccc3ccccc23)c(=O)[nH]1	0	66	78	0	0	0
c1ccc2c(-c3cnc4cccnn34)cncc2c1	0	0	0	0	0	-
O=C(CCCOc1ccccc1)Nc1cccnc1	0	0	0	0	0	0
COC(=O)c1cn(NC(=O)c2cc([N+](=O)[O-])ccc2F)c(=O)c2ccccc12	76	59	78	70	0	0
CCN1/C(=C/C=C/c2oc3ccc4ccccc4c3[n+]2CC)Oc2ccc3ccccc3c21	-	-	-	-	-	74
CCN(CC)c1ccc(C(=O)NNC(=O)CCNC(=O)c2ccccc2)cc1	0	0	0	0	0	-
CCOC(=O)[C@]12CCCC3=C1N(CCC3)C(=O)[C@@H](CC(=O)NCc1ccc(OC)c(OC)c1)C2	-	0	-	-	0	-
CN(C)C(=O)CCc1ccc2c3c([nH]c2c1)[C@]1(C)[C@@H](C(=O)N2CCCCC2)C[C@H](CC(=O)NC(C)(C)C)C(=O)N1CC3	0	0	0	0	0	0
Cn1c(SCC2CCC2)nnc1-c1ccco1	-	0	-	-	0	-
Nc1[nH]c2cc(C(F)(F)F)ccc2c1C(=O)NCc1ccc(F)cc1	-	0	-	-	0	-
CN(C)S(=O)(=O)c1ccc2nc(COCc3nc4ccc(S(=O)(=O)N(C)C)cc4[nH]3)[nH]c2c1	-	-	-	-	0	-
OC[C@@H]1CN(Cc2ccc(-c3ccccc3)cc2)C[C@H](n2cnc3c(NCc4ccco4)ncnc32)O1	0	0	0	0	52	-
CC(C)n1cc(/C=C/c2cc[n+](C)cc2)c2ccccc21	0	0	0	0	0	71.0
COC(=O)c1cn(NC(=O)C2CCC(C)CC2)c(=O)c2ccccc12 (centres undefined)	0	0	0	0	0	0
CC(C)CC(CCOCCO)NC(=O)OCc1ccccc1[N+](=O)[O-] (centres undefined)	-	-	-	-	0	-
COc1ccc(S(=O)(=O)NCc2ccc(C(=O)N3CCN(Cc4ccccc4)CC3)cc2)cc1	0	0	0	0	0	0
SMILES	LRH-1 inv ag	SRC2 inh	NCOA3 inh	SRC1 inh	COUP-TFII inh	Gli-Sufu block
FC(F)Sc1ccc(-n2cc(-c3ccc(Cl)cc3)[n+]3c2CCC3)cc1	0	0	0	0	0	0
C/C(=N\NC(=O)c1nnn(-c2nonc2N)c1-c1ccccc1)c1ccccc1O	0	0	0	0	0	68.1
CCOc1ccc2[nH]c(=O)c(CN(Cc3ccco3)C(=O)c3ccc(Br)cc3)cc2c1	0	0	0	0	0	0
COc1ccccc1-c1cccc2c3c([nH]c12)[C@@H]1C[C@H]2[C@@H](CN1CC3)[C@H](C)ON2C	-	0	-	-	0	-
COC(=O)c1c(C)n(-c2ccccc2)c2ccc(O)cc12	0	0	0	0	0	0
CCCCCn1c(CN2CCN(C(=O)OCC)CC2)nc2c1c(=O)n(C)c(=O)n2C	0	0	0	0	0	0
O=[N+]([O-])c1ccc2[nH]c3nc4ccccc4nc3c2c1	0	0	0	0	0	57
C=CCn1cc(/C=C/c2cc[n+](C)cc2)c2ccccc21	0	0	0	0	49.5	66.4
COc1ccc(C(=O)/C(C#N)=N/Nc2ccc([N+](=O)[O-])cc2)cc1	0	0	0	0	0	68.9
C/C(=N/NC(=O)CN1CCN(Cc2ccccc2Cl)CC1)c1cccc(O)c1	-	0	-	-	0	-
S=C(NCCCCN(Cc1ccc(Cl)cc1)c1ccc(Br)cn1)NCCCc1cnc[nH]1	95.3	0	0	0	0	-
Cc1ccccc1NC1=C/C(=N\S(=O)(=O)c2cccs2)c2ccccc2C1=O	0	0	88	80	0	0
COc1ccc(-c2c[n+]3c(n2-c2c(C)n(C)n(-c4ccccc4)c2=O)CCCCC3)cc1	0	0	0	0	0	0
CCC(=NCc1ccco1)c1c(C(F)(F)F)[nH]n(-c2nc3ccccc3s2)c1=O	0	0	0	0	0	0
O=C(O)Cc1ccc(C(=O)c2ccccc2)s1	0	0	0	0	0	0
COc1cc(Nc2nc(-c3ccccc3)c3cc(C)ccc3n2)cc(OC)c1OC	0	93.1	0	0	0	0
Cc1cc(C(=O)COc2cccnc2[N+](=O)[O-])c(C)n1-c1ccccc1	0	0	66.1	68.8	0	0
CS(=O)(=O)c1nc(S(=O)(=O)c2ccc(Cl)cc2)c(NCCN2CCOCC2)s1	0	0	0	0	0	0
O=C(c1ccc(C#Cc2ccccc2)cc1)N1CCC(O)CC1	-	0	-	-	0	-
NC1=NC[C@H](Cc2ccc(O)cc2)N1CCc1cc(C(F)(F)F)cc(C(F)(F)F)c1	0	0	0	0	0	0
CN(C(=O)c1ccc(NC(=O)Cc2cccc(NC(=O)C3CCCN(C(=O)CCc4ccccc4)C3)c2)cc1)C1CCCC1 (centres undefined)	0	0	0	0	0	0
CC(C)(C)NC(=O)c1cccc(NC(=O)c2ccco2)c1	0	0	0	0	0	0
CCN1/C(=C/C=C/c2sc3ccccc3[n+]2CC)Sc2ccccc21	0	-	0	0	-	91
COc1cc(OC)c2c(-c3cccc(-c4ccc(CO)cc4)c3)cc(=O)oc2c1	0	-	0	0	-	69.6
NC(=S)NN=Cc1nccc2c(N)cccc12	0	0	62	74	0	-
O=C(NC(CSCc1ccccc1)C(=O)N/N=C/c1ccc(O)cc1O)c1ccc([N+](=O)[O-])cc1 (centres undefined)	0	0	0	0	0	75.9
COc1cc(C(=O)NC2CCCCN(Cc3cccc(Cl)c3)C2=O)cc(OC)c1OC (centres undefined)	-	0	-	-	0	-
CC(=O)Oc1c(C)cc(Cl)cc1C(=O)Nc1ccc([N+](=O)[O-])cc1Cl	0	0	0	0	0	73
O=C(Cc1ccc(Cl)cc1)c1c[nH]c(C(=O)NCc2cccnc2)c1	0	88	0	0	0	0

Assay outcomes as filed in PubChem BioAssay.
